# From the supplement of paper PMC12340641
# What was measured:
# [1] = target: IKZF1 (dCK*-IKZF1 fusion in HEK293FT) (UniProt Q13422); assay: inhibition of IKZF1 HTRF signal (DMSO = 0%, pomalidomide 10 uM = 100%); higher = lower IKZF1 protein level; settings: compound concentration: 5 uM, overnight (~20 h)
# Procedure, shortened: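 HEK293FT cells stably expressing a dCK*-IKZF1 fusion (2000/well, 384-well) were treated overnight at 37 °C with 5 μM compound in single wells. They were then lysed 30 min at room temperature, and lysate was incubated overnight with a commercial HTRF total-IKZF1 antibody kit. The time-resolved FRET ratio (665/620 nm) was background-subtracted. Percent inhibition of IKZF1 signal was normalised per plate to vehicle (0%) and a reference degrader (100%).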
# HEK293FT dCK*-only = assay: relative growth in counter assay (no AraC = 100%, AraC + DMSO = 0%); higher = more growth rescue independent of IKZF1; settings: compound concentration: 5 uM; AraC concentration: 0.3 uM; overnight pretreatment + 4 days AraC
# Procedure, shortened: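 In 384-well plates, 300 HEK293FT cells per well expressing an engineered kinase construct alone got 5 μM compound 2 h after seeding. After overnight at 37 °C, 0.3 μM nucleoside suicide substrate plus medium was applied for 4 days. Counting of Hoechst 33342-stained nuclei by imaging on day 5 was normalised per plate, with 100% for no-substrate wells and 0% for substrate plus vehicle.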
# HEK293FT dCK*-IKZF1 = assay: relative growth recovery (pomalidomide 10 uM = 100%, DMSO = 0%); higher = more growth rescue (IKZF1 fusion degradation); settings: compound concentration: 5 uM; AraC concentration: 0.3 uM; overnight pretreatment + 4 days AraC
# Procedure, shortened: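 On day 5, whole-well imaging was used to count Hoechst 33342-stained nuclei of HEK293FT cells stably carrying a deoxycytidine kinase–IKZF1 fusion. These cells had received 5 μM compound 2 h after seeding, followed after overnight at 37 °C by a nucleoside suicide substrate at 0.3 μM plus medium for 4 days. Growth recovery was normalised on each plate against a reference degrader and vehicle, which defined 100% and 0%, and values are duplicate means from separate days.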
# Sequence of IKZF1 (dCK*-IKZF1 fusion in HEK293FT) (Q13422 whole entry, looked up, the tested form may be a part): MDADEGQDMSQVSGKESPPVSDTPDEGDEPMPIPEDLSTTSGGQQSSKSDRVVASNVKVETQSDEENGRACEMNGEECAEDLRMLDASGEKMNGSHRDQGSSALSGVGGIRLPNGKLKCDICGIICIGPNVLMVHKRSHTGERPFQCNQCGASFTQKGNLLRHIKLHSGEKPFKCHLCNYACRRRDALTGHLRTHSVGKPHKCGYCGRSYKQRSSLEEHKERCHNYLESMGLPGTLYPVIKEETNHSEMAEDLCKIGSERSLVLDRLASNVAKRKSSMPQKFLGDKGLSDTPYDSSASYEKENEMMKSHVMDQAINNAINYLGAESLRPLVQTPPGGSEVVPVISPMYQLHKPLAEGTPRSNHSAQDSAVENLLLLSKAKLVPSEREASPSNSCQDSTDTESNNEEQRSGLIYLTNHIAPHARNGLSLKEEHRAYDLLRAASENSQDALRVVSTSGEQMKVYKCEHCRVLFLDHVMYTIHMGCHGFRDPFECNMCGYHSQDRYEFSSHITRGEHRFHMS
SMILES,inhibition of IKZF1 HTRF signal [1] [%],relative growth in counter assay (HEK293FT dCK*-only) [%],relative growth recovery (HEK293FT dCK*-IKZF1) [%]
COC(=O)Nc1nc2cc(SC(C)C)ccc2[nH]1 [methiazole],36.1,-32.7,-10.8
CCCCC1OC(=O)c2ccccc21 (stereo unspecified) [Butylphthalide],-30.6,1.67,1.08
CCCCNC(=O)NS(=O)(=O)c1ccc(C)cc1,-29.8,0.26,-3.39
CO[C@H]1/C=C/O[C@@]2(C)Oc3c(C)c(O)c4c(O)c(cc(O)c4c3C2=O)NC(=O)/C(C)=C\C=C\[C@H](C)[C@H](O)[C@@H](C)[C@@H](O)[C@@H](C)[C@H](OC(C)=O)[C@@H]1C [Rifamycin SV Sodium],-36.7,2.23,0.23
Nc1ncn([C@H]2C[C@H](O)[C@@H](CO)O2)c(=O)n1 [decitabine],27.4,-31.5,-10.8
O=c1[nH]c2ccccc2n1C1CCN(CCOc2ccccc2)CC1 [oxiperomide],23.7,-11.6,2.25
O=C(/C=C/c1ccc(O)c(O)c1)OCCc1ccccc1 [caffeic-acid-phenethyl-ester],-31.4,-29,-7.03
C=C1/C(=C/C=C2\CCC[C@]3(C)[C@@H]([C@H](C)/C=C/[C@@H](C)C(C)C)CC[C@@H]23)C[C@@H](O)C[C@@H]1O [Doxercalciferol (Hectorol)],-23,1.09,2.85
Oc1c(Cl)cc(Cl)c2cccnc12,-21.5,-3.56,-0.1
O=C(O)c1ccc(/C=C2/SC(=S)N(c3cccc(C(F)(F)F)c3)C2=O)cc1,-26.9,-1.87,-0.07
CO[C@H]1/C=C/O[C@@]2(C)Oc3c(C)c(O)c4c(O)c(c5c(c4c3C2=O)=NC2(CCN(CC(C)C)CC2)N=5)NC(=O)C(C)=CC=CC(C)[C@H](O)[C@@H](C)[C@@H](O)[C@@H](C)[C@H](OC(C)=O)[C@@H]1C (stereo partly specified) [Rifabutin],0.83,3.92,-0.05
CN(C)CCC=C1c2ccccc2CCc2ccccc21,8.98,-1.73,0.57
O=C(NC(NC(=S)Nc1ccc(F)c([N+](=O)[O-])c1)C(Cl)(Cl)Cl)C(c1ccccc1)c1ccccc1 (stereo unspecified),-19.4,-20.4,-10.6
CN1C(=O)CC(C)(c2ccccc2)C1=O (stereo unspecified),19.8,7.33,3
Nc1ccc(S(=O)(=O)Nc2cnc3ccccc3n2)cc1,-31.3,-4.7,-1.83
O=C(NCC1CCCCN1)c1cc(OCC(F)(F)F)ccc1OCC(F)(F)F (stereo unspecified) [flecainide],-38,-3.96,0.135
O=[N+]([O-])c1ccc2nc(COCc3nc4ccc([N+](=O)[O-])cc4[nH]3)[nH]c2c1,-34.1,-3.14,4.2
